High-throughput results: PubChem, Broad Institute
IDE exosite inh = displaces the probe from the exo-site of human IDE | z-score at 20 µM | P14735 | 6.3% of 17,000 active | purified IDE, FL-6b probe fluorescence polarization; stronger effect = lower value;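 active = z-score of -3 or lower, meaning strong loss of probe binding signal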;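 note: His-tagged human IDE residues 42-1019 made in E. coli with 30 nM FL-6b probe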
A number is an active result; - = inactive; ! = repeats disagree. This is one part of a sample in which hits are shown more often than they occur.

SMILES	IDE exosite inh
CS(=O)(=O)N1Cc2cc(C(=O)O)nc(-c3cccc(-c4ccccc4F)c3)c2[C@@H]1CCO	-
Cc1ccccc1-c1ccc([C@H]2[C@@H](CO)N3CCCCN(C(=O)CN4CCOCC4)C[C@@H]23)cc1	-
CC(=O)N(Cc1cccc(F)c1)C[C@@H]1[C@@H](c2ccccc2)[C@@H](CO)N1C(C)=O	-
N#C[C@H]1[C@@H](c2ccc(-c3cccc(F)c3)cc2)[C@@H](CO)N1C(=O)c1cccnc1	-
CCC(=O)N1[C@H](CO)[C@H](c2ccc(-c3ccncc3)cc2)[C@@H]1CN(C)C(C)=O	-
COC(=O)C[C@@H]1C[C@H]2c3cc(N)ccc3O[C@H]2[C@@H](CO)O1	-
COCCNC(=O)C[C@H]1C[C@@H]2c3cc(NC(=O)CN(C)C)ccc3O[C@@H]2[C@@H](CO)O1	-
COc1cccc(-c2ccc([C@H]3[C@@H](CO)N4CCCCN(C(=O)NC(C)C)C[C@@H]34)cc2)c1	-5.8
N#C[C@@H]1[C@@H](c2ccc(-c3ccccc3)cc2)[C@@H](CO)N1C(=O)Cc1ccncc1	-4
O=C(NC[C@H]1[C@H](c2ccccc2)[C@H](CO)N1Cc1ccccn1)C1CCCC1	-
C/C=C/c1ccc([C@H]2[C@@H](CO)N(C(=O)Cc3ccccn3)[C@H]2C#N)cc1	-
C[C@H](CO)N1C[C@H](C)[C@@H](CN(C)Cc2cccc(C(=O)Nc3ccccc3N)c2)OCc2ccccc2-c2c(n(C)c3ccccc23)C1=O	-
COc1ccccc1-c1ccc([C@@H]2[C@@H](CO)N(C(=O)CN(C)C)[C@H]2C#N)cc1	-15
O=C(c1cnccn1)N1CC(=O)N2[C@H](CO)[C@@H](c3ccc(/C=C/c4ccccc4)cc3)[C@@H]2C1	-5.47
CO[C@@H]1CN(C)C(=O)c2ccc(NC(=O)Nc3cc(F)ccc3F)cc2OC[C@@H](C)N(C(=O)c2ccccn2)C[C@H]1C	-
O=C(C[C@H]1CC[C@@H]2[C@H](COC[C@H](O)CN2S(=O)(=O)c2ccccc2)O1)NCC1CCCCC1	-
O=C(CC1CC1)N1CC(=O)N2[C@H](C1)[C@@H](c1ccc(/C=C/c3ccccc3)cc1)[C@@H]2CO	-
C[C@H]1CN([C@@H](C)CO)C(=O)CCCn2nncc2CO[C@@H]1CN(C)C(=O)CCC(F)(F)F	-
Cc1ccc(-c2ccc([C@@H]3[C@H](CO)N4C(=O)CN(C(=O)c5ccccc5)C[C@@H]34)cc2)cc1	-
COc1cccc(S(=O)(=O)N2CCCCN3[C@H](CO)[C@H](c4ccc(-c5cccnc5)cc4)[C@H]3C2)c1	-
COc1cccc(NC(=O)N2[C@@H]3CNC[C@H]2C3c2ccc(-c3cccnc3)cc2)c1 (stereo not given in full)	-
CCS(=O)(=O)Nc1ccc2c(c1)C(=O)N(C)[C@H]1CC[C@H](CC(=O)N[C@H]3CCN(Cc4ccccc4)C3)O[C@@H]1CO2	-
CCS(=O)(=O)Nc1ccc2c(c1)C(=O)N(C)[C@@H]1CC[C@@H](CC(=O)NCCCN3CCOCC3)O[C@H]1CO2	-
O=C(c1cnccn1)N1CC(=O)N2[C@H](CO)[C@H](c3ccc(/C=C/c4ccccc4)cc3)[C@@H]2C1	-5.34
COc1cccc(-c2ccc([C@@H]3[C@H](C#N)N(C(=O)c4ccccn4)[C@H]3CO)cc2)c1	-
SMILES	IDE exosite inh
Cc1ccc(OC(=O)N(C)C[C@@H]2OCc3ccccc3-c3ccccc3C(=O)N([C@H](C)CO)C[C@H]2C)cc1	-
O=C(Cc1cccnc1)N1CC(=O)N2[C@@H](CO)[C@H](c3ccc(/C=C/c4ccccc4)cc3)[C@@H]2C1	-
Cc1cccc(-c2ccc([C@@H]3[C@@H](CO)N4C(=O)CN(C(=O)c5cnccn5)C[C@@H]34)cc2)c1	-17.5
N#C[C@@H]1[C@@H](c2ccccc2C2=CCCC2)[C@H](CO)N1C(=O)C1CCC1	-
COCC(=O)N1CC(=O)N2[C@H](CO)[C@@H](c3ccc(C#CC4CC4)cc3)[C@H]2C1	-
O=C1CN(S(=O)(=O)Cc2ccccc2)C[C@H]2[C@@H](c3ccc(C#Cc4cccnc4)cc3)[C@@H](CO)N12	-5.8
COCC(=O)N1CCCCN2[C@H](C1)[C@H](c1ccc(C#Cc3cccnc3)cc1)[C@@H]2CO	-
CO[C@H](CN(C)C(=O)C1CCOCC1)[C@H](C)CN(C(=O)Nc1ccc(C(F)(F)F)cc1)[C@H](C)CO	-
C[C@H]1CCCCO[C@H](CN(C)C(=O)CCC(F)(F)F)[C@@H](C)CN([C@@H](C)CO)C(=O)c2cc(NC(=O)C3CCCCC3)ccc2O1	-
COc1ccccc1-c1ccc([C@@H]2[C@@H](C#N)N(C(=O)CN(C)C)[C@H]2CO)cc1	-12.4
COc1cccc(C#Cc2ccc([C@@H]3[C@H](C#N)N(C(=O)C4CCC4)[C@H]3CO)cc2)c1	-
O=C(C1CCC1)N1CC(=O)N2[C@@H](CO)[C@@H](c3ccc(C#CCc4ccccc4)cc3)[C@@H]2C1	-3.3
